# According to PubChem BioAssay:
# Active and inactive are the calls of the source.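 Rule for the calls, unless noted: active = fluorescence slope after compound addition differing from the mean of all screened samples at 99.7% confidence, in either direction; inactive = the rest.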
# Experiments:
# [1] = inhibitors of TNFa-induced NFkB p65 translocation, primary screen, imaging, HUVEC, MLSMR starter and 10KST1 sets (AID 438;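 active = inhibition above 20% together with a positive visual image hit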;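 note: compound added about 3h40 before a 20 min TNFalpha stimulation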;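 for inhibition: signal is the nuclear over cytoplasmic p65 intensity ratio per well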); conditions: HUVEC TNFa-induced p65 nuclear translocation; cell count: measured here: nuclei count (cytotoxicity indicator), at 2.08 µM; inhibition: at 2 µM, stronger effect = higher value, 0% TNFa-plus-vehicle, 100% no-TNFa wells
# [2] = reduction of polyQ htt aggregates in cells – imaging, exon1htt(103Q)mCFP cells, high-content imaging, primary screen (AID 483;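 active = visual image review flags a hit and inhibition of aggregation exceeds 20%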;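 note: compound exposure lasted 3 days before fixation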;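 for nuclei count: percent of the per-plate median nuclei count of sample wells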); conditions: exon1htt(103Q)mCFP cell line, aggregate imaging, at 2 µM; inhibition of aggregation: stronger effect = higher value; nuclei count: measured here: cell count, toxicity
# [3] = endothelial E-selectin expression blockers – imaging, HUVEC, immunofluorescence, MLSMR starter and 10KST1 sets, primary screen (AID 487;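 active = visually confirmed hit in the image check and inhibition above 20%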;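 for inhibition: signal is fraction of cell area covered by stained E-selectin grains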;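 for nuclei count: 100% = median nuclei count of all wells on the same plate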); conditions: HUVEC TNFalpha-induced E-selectin immunofluorescence imaging, at 2 µM; inhibition: stronger effect = higher value; nuclei count: measured here: cell number, toxicity
# [4] = target: Voltage-gated potassium channel subunit beta-2 (Rattus norvegicus) (UniProt P62483); test: inhibitors of rat Kvbeta2 reductase activity – biochemical, NADPH fluorescence, primary screen (AID 622;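 active = fluorescence slope higher than the sample average by over 3 SD, cut at about -0.22 in these data, passing the limit was not always enough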;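 note: slope of raw intensity against log time taken from 70 to 1610 s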); conditions: recombinant KvBeta, 4-cyanobenzaldehyde reduction, at 10 µM, stronger effect = higher value
# [5] = target: Voltage-gated potassium channel subunit beta-2 (Rattus norvegicus) (UniProt P62483); test: enhancers of rat Kvbeta2 NADPH turnover – biochemical, NADPH fluorescence, primary screen (AID 623;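 active = NADPH fluorescence slope more negative than the mean of all samples by about 3 SD, 99.7% confidence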;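 note: fluorescence intensity change per second fitted from 20 to 320 s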); conditions: Recombinant KvBeta, NADPH fluorescence decrease slope, 10 min; at 10 µM; stronger effect = lower value
# [6] = target: Alpha-2C adrenergic receptor (Homo sapiens) (UniProt P18825); test: compounds altering alpha2C-coupled GIRK flux – cell-based, HEK293 alpha2C/GIRK1/2, thallium flux, primary screen (AID 624); conditions: thallium flux BTC fluorescence, at 10 µM, actives lie on both sides;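 note: slope of fluorescence ratio to pre-addition baseline per second over 15 to 24 s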
# [7] = blockers of RIG-like receptor reporter activation – cell-based, Sendai virus stimulus, luciferase, 10K MLSCN set, TLR/RLR signaling modifier project, primary screen (AID 602276;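 active = inhibition at or above 50% at 10 µM; inactive = inhibition below 50%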;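 note: firefly luciferase from ISG56 promoter only with Renilla not read in this screen; 0% = Sendai virus plus DMSO and 100% = medium plus DMSO without virus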); conditions: HEK293 RL24 IRF3 luciferase reporter, at 10 µM, stronger effect = higher value
# [8] = TLR3 IRF3 reporter activation blockers – cell-based, poly I:C stimulus, luciferase, 10K MLSCN set, primary screen (AID 602277;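 active = inhibition of the reporter signal at or above 50%; inactive = inhibition below 50%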); conditions: HEK293-TLR3 RL24 IRF3 luciferase reporter, at 10 µM, stronger effect = higher value
# Sequence of Alpha-2C adrenergic receptor (Homo sapiens) (P18825 whole entry, looked up): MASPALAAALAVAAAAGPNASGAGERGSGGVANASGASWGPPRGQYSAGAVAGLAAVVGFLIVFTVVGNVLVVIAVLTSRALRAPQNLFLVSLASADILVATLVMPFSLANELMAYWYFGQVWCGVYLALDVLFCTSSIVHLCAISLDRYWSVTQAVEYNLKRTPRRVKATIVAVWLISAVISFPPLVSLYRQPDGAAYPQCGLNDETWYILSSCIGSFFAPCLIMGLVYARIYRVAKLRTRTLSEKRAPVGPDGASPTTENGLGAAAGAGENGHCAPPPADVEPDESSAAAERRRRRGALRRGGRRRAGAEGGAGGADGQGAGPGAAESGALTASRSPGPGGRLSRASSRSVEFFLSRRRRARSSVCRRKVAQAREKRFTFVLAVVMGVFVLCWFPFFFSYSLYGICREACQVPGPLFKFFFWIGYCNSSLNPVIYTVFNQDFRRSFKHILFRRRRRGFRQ
# Sequence of Voltage-gated potassium channel subunit beta-2 (Rattus norvegicus) (P62483 whole entry, looked up): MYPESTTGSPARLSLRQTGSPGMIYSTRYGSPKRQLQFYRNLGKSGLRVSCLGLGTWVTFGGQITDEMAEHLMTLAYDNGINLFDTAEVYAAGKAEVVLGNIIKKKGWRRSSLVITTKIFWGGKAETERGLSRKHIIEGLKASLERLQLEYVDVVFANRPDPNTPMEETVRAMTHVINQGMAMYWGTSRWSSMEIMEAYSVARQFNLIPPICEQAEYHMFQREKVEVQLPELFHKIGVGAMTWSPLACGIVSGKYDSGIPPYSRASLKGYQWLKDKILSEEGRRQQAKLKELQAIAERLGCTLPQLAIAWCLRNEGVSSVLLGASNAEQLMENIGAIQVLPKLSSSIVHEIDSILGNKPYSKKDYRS
Compound,cell count [1],inhibition [1],inhibition of aggregation [2],nuclei count [2],inhibition [3],nuclei count [3],fluorescence slope [4],NADPH fluorescence slope [5],slope [6],inhibition [7],inhibition [8]
Cc1cc(S(=O)(=O)N2CCN(c3ccccc3C)CC2)ccc1F,651,-8.1% (inactive),-13.5% (inactive),103%,-131% (inactive),125%,-0.462 (inactive),1.6e-05 (inactive),0.00665 (inactive),14.2% (inactive),28.2% (inactive)
CC1=Nn2c(nnc2-c2cc(-c3ccccc3)n[nH]2)SC1,574,-3.3% (inactive),-6.6% (inactive),81.3%,32.4% (inactive),87.4%,-0.617 (inactive),-1.7e-05 (inactive),0.00561 (inactive),18.2% (inactive),32.9% (inactive)
CCOC(=O)c1oc2c(CN3CCN(C)CC3)c(O)ccc2c(=O)c1-c1ccccc1OC,463,2.1% (inactive),-44.9% (inactive),86.2%,-59% (inactive),103%,-0.61 (inactive),8.1e-06 (inactive),0.00673 (inactive),9.7% (inactive),20.2% (inactive)
NC(=O)c1c(NC(=O)Cc2cccs2)sc2c1CCC2,537,-17.1% (inactive),12.6% (inactive),109%,-43% (inactive),150%,-0.483 (inactive),-6.1e-05 (inactive),0.00572 (inactive),-14.3% (inactive),-35.7% (inactive)
Cc1cc2ccccc2n1CCNC(=O)C1CC1,709,-6.9% (inactive),-3.6% (inactive),107%,-35% (inactive),120%,-0.42 (inactive),-3.8e-05 (inactive),0.00596 (inactive),11.4% (inactive),33.2% (inactive)
COc1ccc(NC(=O)NCCN2C(=O)C3C4C=CC(C4)C3C2=O)cc1 (centres undefined),572,-0.8% (inactive),0.8% (inactive),75.5%,-25.1% (inactive),110%,-0.54 (inactive),-3.1e-05 (inactive),0.00569 (inactive),-29.6% (inactive),-73.3% (inactive)
O=C(N1CCN(c2ccccc2F)CC1)C12CC3CC(CC(C3)C1)C2,242,3.4% (inactive),-2.5% (inactive),99.4%,17.9% (inactive),95%,-0.387 (inactive),2.5e-05 (inactive),0.00709 (inactive),7.35% (inactive),14.4% (inactive)
CCOC(=O)C1=C(C)NC(=O)NC1c1ccc(Br)s1 (centres undefined),516,1.2% (inactive),5.5% (inactive),105%,28.9% (inactive),104%,-0.502 (inactive),-6.2e-05 (inactive),0.00543 (inactive),11.8% (inactive),12.6% (inactive)
CC1=C/C(=C/N(C)c2ccccc2)C(=O)S1,582,-3.5% (inactive),-10.1% (inactive),97.7%,31.4% (inactive),88.1%,-0.61 (inactive),1.5e-05 (inactive),0.0049 (inactive),-17.2% (inactive),-17% (inactive)
CC1CCCN(C(=O)CN2CCN(C(=O)c3ccco3)CC2)C1 (centres undefined),238,0.4% (inactive),20.8% (inactive),76%,-18.8% (inactive),152%,-0.596 (inactive),-6.2e-05 (inactive),0.00367 (inactive),7.97% (inactive),14.7% (inactive)
Cc1cc(C)cc(NS(=O)(=O)c2ccc3[nH]c(=O)[nH]c3c2)c1,378,-5.5% (inactive),2.4% (inactive),112%,-23.4% (inactive),115%,-0.392 (inactive),4.9e-07 (inactive),0.00328 (inactive),16.1% (inactive),36.9% (inactive)
Cc1ccc(O)c(-c2cc(C(=O)Nc3ccc(S(=O)(=O)N4CC(C)OC(C)C4)cc3)[nH]n2)c1 (centres undefined),371,6.2% (inactive),0.4% (inactive),97.2%,0.1% (inactive),92.7%,-0.478 (inactive),-0.000199 (inactive),0.00494 (inactive),22.4% (inactive),43.5% (inactive)
CC12CCC(C(=O)O)(c3nc(C#N)c(C#N)nc31)C2(C)C (centres undefined),437,-4.7% (inactive),26.3% (inactive),90.9%,-15.3% (inactive),106%,-0.618 (inactive),-3.8e-05 (inactive),0.0041 (inactive),15.9% (inactive),21.6% (inactive)
O=C(CCc1ccc(S(=O)(=O)N2CCOCC2)cc1)NCCc1ccccn1,709,3.1% (inactive),-8% (inactive),104%,-158% (inactive),144%,-0.568 (inactive),1.5e-05 (inactive),0.00601 (inactive),-4.86% (inactive),1.41% (inactive)
